Results on two sequences are retold here after PMC7862700, “An all-to-all approach to the identification of sequence-specific readers for epigenetic DNA modifications on cytosine”.

Common to all, as to test: DAPPL (digital affinity profiling via proximity ligation, sequencing); 10 mM Tris-HCl pH 7.5, 50 mM NaCl, 1 mM DTT, 4% glycerol, room temperature, 30 min; GST-TFs on glutathione beads, 16-mer random dsDNA library, 0.1% formaldehyde crosslink after washing; high values mean tight binding
What all share (details): protein: recombinant; tags: N-terminal GST; dsDNA, one strand shown

One assay concerns the target T1, FLI1 (Homo sapiens, UniProt Q01543 1-452).
T1 sequence: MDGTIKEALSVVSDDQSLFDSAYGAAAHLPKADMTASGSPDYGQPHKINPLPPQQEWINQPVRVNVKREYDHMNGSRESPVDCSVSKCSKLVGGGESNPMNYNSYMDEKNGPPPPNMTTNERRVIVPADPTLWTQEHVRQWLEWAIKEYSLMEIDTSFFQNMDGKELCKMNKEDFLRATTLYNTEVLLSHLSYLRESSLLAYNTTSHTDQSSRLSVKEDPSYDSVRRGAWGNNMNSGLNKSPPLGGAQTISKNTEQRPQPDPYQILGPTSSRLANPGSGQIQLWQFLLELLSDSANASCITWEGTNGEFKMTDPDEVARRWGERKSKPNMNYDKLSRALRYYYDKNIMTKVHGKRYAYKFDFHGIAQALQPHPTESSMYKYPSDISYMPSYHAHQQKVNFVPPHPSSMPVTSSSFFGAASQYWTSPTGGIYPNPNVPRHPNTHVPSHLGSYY
In a few lines:
(§1)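 The binding signal reported is, for every hexamer, its read frequency for a factor over its read frequency for the tag-only sample. Reads came from pools of yeast-expressed, GST-fused human transcription factors on glutathione beads, barcoded with DNA and mixed with that sample, which were incubated with 200 nmole of a random double-stranded 16-mer DNA library in Tris/NaCl/DTT/glycerol buffer at room temperature for 30 min. After washing, the pools were crosslinked with 0.1% formaldehyde, proximity-ligated with BsaI/T4 ligase for 1 h at 37 °C, PCR-amplified and sequenced on an Illumina NextSeq500.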

The target in the next assay is T2, ELK1 (Homo sapiens, UniProt P19419 1-428).
T2 sequence: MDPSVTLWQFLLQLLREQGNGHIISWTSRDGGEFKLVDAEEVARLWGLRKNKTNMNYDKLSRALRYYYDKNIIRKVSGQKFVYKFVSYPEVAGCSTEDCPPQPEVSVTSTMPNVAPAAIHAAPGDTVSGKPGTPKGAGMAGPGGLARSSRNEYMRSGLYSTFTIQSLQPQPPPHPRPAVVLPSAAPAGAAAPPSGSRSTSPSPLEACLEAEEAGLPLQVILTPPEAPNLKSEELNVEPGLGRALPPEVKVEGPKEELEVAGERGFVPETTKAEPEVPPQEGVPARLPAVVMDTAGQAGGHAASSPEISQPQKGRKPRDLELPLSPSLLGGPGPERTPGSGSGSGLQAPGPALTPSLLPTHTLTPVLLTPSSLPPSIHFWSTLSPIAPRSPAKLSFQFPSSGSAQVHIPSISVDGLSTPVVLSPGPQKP
In a few lines:
as §1

In a further assay the target is T3, GABPA (Homo sapiens, UniProt Q06546 1-454).
T3 sequence: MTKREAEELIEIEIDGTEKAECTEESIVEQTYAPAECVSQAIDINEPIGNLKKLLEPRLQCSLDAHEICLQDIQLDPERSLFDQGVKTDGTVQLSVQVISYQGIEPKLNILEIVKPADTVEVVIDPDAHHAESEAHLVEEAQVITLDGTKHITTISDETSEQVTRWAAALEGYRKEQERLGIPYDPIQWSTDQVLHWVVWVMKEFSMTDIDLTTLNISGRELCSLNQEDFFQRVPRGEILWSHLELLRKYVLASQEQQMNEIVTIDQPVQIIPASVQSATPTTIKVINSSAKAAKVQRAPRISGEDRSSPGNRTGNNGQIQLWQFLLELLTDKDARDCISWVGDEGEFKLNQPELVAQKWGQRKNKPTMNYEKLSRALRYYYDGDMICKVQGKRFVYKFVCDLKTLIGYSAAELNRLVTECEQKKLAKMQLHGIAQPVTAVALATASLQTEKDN
In a few lines:
as §1

In another assay the target is T4, ERG (Homo sapiens, UniProt P11308 1-479).
T4 sequence: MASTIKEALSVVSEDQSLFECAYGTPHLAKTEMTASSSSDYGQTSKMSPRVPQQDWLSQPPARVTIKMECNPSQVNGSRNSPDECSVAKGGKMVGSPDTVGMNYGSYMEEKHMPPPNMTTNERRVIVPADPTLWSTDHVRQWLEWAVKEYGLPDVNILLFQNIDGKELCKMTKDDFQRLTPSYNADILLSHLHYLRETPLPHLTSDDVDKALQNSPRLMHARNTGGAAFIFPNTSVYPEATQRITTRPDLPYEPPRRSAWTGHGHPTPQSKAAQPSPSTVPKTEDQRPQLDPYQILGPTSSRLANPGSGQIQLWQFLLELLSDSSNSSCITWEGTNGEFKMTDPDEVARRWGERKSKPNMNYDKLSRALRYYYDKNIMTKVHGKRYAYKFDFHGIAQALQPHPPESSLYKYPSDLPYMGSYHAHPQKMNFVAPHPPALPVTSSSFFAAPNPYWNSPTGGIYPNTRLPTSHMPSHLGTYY
In a few lines:
as §1

For the next assay, the target named is ELF1 (Homo sapiens, UniProt P32519 1-619). In a few lines:
as §1

The next assay concerns the target T5, EHF (Homo sapiens, UniProt Q9NZC4 1-300).
T5 sequence: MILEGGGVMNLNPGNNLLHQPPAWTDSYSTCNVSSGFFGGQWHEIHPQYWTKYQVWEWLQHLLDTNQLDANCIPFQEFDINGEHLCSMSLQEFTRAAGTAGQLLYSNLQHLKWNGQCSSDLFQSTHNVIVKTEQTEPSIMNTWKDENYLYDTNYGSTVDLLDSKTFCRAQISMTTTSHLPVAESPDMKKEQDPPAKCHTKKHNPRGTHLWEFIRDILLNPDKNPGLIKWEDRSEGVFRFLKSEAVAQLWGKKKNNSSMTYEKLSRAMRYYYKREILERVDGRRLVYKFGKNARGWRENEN
In a few lines:
as §1

The next assay addresses SPI1 (Homo sapiens, UniProt P17947 1-270). In a few lines:
as §1

A further assay concerns the target SPIB (Homo sapiens, UniProt Q01892 1-262). In a few lines: as §1
The target in a further assay is T6, ELK3 (Homo sapiens, UniProt P41970 1-407).
T6 sequence: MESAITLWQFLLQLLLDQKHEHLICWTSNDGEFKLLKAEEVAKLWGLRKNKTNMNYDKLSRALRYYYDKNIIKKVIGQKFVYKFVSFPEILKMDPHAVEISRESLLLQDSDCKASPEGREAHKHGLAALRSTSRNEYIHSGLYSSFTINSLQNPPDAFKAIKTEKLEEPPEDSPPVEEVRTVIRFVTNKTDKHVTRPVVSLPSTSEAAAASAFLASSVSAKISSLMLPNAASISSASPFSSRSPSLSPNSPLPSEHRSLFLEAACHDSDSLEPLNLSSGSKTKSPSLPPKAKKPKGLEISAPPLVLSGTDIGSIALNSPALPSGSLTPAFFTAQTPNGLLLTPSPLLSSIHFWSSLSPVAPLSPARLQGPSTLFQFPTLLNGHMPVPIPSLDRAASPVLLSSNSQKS
In a few lines:
as §1

The target of the next assay is T7, FEV (Homo sapiens, UniProt Q99581 1-238).
T7 sequence: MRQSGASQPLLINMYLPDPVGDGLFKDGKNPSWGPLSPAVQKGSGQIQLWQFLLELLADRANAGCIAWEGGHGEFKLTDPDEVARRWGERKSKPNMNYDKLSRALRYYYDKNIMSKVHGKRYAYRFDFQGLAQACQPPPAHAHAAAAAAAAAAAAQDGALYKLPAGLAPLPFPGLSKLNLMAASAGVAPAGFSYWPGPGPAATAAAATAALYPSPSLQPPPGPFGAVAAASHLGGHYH
In a few lines: as §1

For the next assay, the target named is ETV5 (Homo sapiens, UniProt P41161 1-510). In a few lines: as §1
Another assay addresses T8, SPIC (Homo sapiens, UniProt Q8N5J4 1-248).
T8 sequence: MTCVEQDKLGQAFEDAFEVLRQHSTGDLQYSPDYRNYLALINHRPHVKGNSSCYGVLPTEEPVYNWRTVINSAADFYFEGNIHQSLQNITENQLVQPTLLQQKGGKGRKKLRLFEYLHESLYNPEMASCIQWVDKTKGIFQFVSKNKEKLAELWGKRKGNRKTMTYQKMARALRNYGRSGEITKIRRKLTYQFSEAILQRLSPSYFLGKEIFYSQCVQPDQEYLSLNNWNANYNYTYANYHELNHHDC
In a few lines: as §1

The target of a further assay is ELF4 (Homo sapiens, UniProt Q99607 1-663). In a few lines: as §1
In a further assay the target is T9, ELK4 (Homo sapiens, UniProt P28324-2 1-405).
T9 sequence: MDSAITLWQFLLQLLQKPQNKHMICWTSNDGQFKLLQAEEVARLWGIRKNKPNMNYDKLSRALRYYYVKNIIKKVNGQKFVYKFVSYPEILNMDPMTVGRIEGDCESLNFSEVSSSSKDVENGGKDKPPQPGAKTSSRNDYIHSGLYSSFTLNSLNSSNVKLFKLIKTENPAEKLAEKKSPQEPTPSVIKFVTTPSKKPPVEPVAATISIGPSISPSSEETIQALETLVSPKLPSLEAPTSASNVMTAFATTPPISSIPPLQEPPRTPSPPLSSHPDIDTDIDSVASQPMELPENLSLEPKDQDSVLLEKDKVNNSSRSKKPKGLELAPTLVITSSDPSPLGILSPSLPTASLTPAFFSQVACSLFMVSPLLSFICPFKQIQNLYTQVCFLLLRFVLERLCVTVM
In a few lines:
as §1

Another assay has as its target T10, ETV2 (Homo sapiens, UniProt O00321 1-342).
T10 sequence: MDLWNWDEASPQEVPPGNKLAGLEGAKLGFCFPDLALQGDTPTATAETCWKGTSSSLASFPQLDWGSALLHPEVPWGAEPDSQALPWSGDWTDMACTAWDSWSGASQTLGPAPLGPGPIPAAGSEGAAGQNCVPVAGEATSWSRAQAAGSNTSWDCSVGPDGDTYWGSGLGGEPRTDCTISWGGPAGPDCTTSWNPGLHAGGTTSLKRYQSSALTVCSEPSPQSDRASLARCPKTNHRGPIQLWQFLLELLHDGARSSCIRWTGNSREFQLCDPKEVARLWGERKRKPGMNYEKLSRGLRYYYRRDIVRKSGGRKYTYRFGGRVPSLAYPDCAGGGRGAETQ
In a few lines:
as §1

For a further assay, the target named is T11, ELF3 (Homo sapiens, UniProt P78545 1-371).
T11 sequence: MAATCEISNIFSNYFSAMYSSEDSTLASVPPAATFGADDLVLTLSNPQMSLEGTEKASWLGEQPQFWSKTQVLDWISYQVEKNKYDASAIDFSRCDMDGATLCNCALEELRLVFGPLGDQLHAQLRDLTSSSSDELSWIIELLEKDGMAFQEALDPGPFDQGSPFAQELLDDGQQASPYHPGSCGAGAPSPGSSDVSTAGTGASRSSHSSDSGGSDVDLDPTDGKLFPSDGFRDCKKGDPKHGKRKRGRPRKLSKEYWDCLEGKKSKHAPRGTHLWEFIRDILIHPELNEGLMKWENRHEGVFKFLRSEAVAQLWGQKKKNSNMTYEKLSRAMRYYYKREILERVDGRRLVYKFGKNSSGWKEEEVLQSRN
In a few lines: as §1

Another assay concerns the target ETV1 (Homo sapiens, UniProt P50549 1-477). In a few lines: as §1

ETV5, sequence (P41161 whole entry): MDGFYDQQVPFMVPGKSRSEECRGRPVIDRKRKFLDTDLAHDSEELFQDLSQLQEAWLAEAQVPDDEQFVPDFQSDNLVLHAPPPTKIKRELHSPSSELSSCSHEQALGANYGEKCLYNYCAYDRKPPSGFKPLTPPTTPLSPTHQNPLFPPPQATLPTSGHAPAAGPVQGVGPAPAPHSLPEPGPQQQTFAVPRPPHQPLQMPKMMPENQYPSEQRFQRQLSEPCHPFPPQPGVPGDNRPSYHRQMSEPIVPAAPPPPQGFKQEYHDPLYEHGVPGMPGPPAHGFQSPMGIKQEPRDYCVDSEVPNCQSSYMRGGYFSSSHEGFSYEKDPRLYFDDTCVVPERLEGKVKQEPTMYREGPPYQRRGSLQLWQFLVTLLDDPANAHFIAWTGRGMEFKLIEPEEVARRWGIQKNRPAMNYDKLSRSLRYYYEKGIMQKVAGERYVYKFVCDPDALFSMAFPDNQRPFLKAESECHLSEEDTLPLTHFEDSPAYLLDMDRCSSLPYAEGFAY
ELF4, sequence (Q99607 whole entry): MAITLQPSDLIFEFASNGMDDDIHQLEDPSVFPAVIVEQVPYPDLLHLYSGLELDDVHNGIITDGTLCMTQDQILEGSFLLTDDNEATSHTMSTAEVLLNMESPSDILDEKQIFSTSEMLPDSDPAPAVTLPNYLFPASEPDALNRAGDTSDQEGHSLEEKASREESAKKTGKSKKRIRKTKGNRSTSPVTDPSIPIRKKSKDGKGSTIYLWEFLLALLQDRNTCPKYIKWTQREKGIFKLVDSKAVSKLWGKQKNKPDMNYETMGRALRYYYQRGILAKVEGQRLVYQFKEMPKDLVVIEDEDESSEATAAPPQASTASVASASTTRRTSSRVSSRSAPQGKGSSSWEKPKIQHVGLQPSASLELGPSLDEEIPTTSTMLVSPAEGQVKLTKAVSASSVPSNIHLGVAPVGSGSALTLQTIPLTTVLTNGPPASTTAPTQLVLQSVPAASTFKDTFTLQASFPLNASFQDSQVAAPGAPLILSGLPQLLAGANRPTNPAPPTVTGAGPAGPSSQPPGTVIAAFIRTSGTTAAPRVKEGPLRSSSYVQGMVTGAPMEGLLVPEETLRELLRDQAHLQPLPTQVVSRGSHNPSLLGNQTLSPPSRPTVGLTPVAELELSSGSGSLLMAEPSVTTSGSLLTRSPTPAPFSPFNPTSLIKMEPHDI
ETV1, sequence (P50549 whole entry): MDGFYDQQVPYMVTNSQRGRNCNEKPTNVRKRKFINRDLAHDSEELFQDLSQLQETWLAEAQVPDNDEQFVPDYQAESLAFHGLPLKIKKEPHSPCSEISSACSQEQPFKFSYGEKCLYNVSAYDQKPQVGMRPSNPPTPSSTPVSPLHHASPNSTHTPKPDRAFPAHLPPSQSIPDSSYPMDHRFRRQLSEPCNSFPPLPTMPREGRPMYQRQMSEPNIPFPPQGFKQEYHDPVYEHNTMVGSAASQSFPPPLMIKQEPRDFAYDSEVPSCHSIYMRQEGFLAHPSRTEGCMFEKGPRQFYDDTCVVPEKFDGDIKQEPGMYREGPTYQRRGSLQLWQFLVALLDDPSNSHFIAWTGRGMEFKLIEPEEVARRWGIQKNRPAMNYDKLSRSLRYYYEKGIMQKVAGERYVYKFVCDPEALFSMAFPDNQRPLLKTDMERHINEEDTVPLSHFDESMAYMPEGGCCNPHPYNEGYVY
SPIB, sequence (Q01892 whole entry): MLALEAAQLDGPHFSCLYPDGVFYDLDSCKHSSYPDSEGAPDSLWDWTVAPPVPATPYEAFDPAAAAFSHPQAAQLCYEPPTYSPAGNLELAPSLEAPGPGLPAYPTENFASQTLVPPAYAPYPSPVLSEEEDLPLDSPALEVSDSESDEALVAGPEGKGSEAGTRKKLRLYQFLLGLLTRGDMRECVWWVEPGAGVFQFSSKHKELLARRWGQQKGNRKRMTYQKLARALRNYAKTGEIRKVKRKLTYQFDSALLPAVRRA
ELF1, sequence (P32519 whole entry): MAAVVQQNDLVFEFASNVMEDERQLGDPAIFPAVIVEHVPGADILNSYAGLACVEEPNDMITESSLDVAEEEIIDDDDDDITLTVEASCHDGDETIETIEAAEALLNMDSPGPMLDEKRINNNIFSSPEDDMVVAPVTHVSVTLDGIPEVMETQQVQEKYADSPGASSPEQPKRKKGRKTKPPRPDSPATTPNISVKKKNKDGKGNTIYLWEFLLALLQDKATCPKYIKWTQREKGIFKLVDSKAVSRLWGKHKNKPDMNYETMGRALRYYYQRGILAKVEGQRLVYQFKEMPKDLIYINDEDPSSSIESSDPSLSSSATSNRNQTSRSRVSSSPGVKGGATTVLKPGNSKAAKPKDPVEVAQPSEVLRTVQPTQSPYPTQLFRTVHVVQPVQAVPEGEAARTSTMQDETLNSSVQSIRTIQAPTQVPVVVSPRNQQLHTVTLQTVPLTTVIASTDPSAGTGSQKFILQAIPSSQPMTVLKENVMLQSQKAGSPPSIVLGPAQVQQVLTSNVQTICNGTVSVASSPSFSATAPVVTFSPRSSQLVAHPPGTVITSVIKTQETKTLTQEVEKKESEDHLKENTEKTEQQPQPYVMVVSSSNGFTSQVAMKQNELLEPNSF

Consider GATGCA, for which the binding signal in the assay with FLI1 is 1.15 fold enrichment (6-mer frequency, TF over GST control); in the assay with ELK1, 1.14 fold enrichment (6-mer frequency, TF over GST control); in the assay with GABPA it was 1.18 fold enrichment (6-mer frequency, TF over GST control); in the assay with ERG, 1.11 fold enrichment (6-mer frequency, TF over GST control); with ELF1, 1.06 fold enrichment (6-mer frequency, TF over GST control); with EHF, 1.2 fold enrichment (6-mer frequency, TF over GST control). The binding signal with SPI1 is 1.06 fold enrichment (6-mer frequency, TF over GST control); with SPIB it was 1.23 fold enrichment (6-mer frequency, TF over GST control); with ELK3, 1.16 fold enrichment (6-mer frequency, TF over GST control); in the assay with FEV it was 1.12 fold enrichment (6-mer frequency, TF over GST control); with ETV5, 1.13 fold enrichment (6-mer frequency, TF over GST control); in the assay with SPIC, 1.17 fold enrichment (6-mer frequency, TF over GST control). Also, the binding signal in the assay with ELF4 is 1.23 fold enrichment (6-mer frequency, TF over GST control); with ELK4 it was 1.19 fold enrichment (6-mer frequency, TF over GST control); with ETV2, 1 fold enrichment (6-mer frequency, TF over GST control); in the assay with ELF3 it was 1.16 fold enrichment (6-mer frequency, TF over GST control); in the assay with ETV1 it was 1.04 fold enrichment (6-mer frequency, TF over GST control).

Take AGGAAG: the binding signal with FLI1 is 1.24 fold enrichment (6-mer frequency, TF over GST control); with ELK1 it was 1.32 fold enrichment (6-mer frequency, TF over GST control); in the assay with GABPA, 1.24 fold enrichment (6-mer frequency, TF over GST control); in the assay with ERG it was 1.63 fold enrichment (6-mer frequency, TF over GST control); in the assay with ELF1, 1.23 fold enrichment (6-mer frequency, TF over GST control); with EHF, 1.57 fold enrichment (6-mer frequency, TF over GST control). Moreover, the binding signal in the assay with SPI1 was 2.12 fold enrichment (6-mer frequency, TF over GST control); in the assay with SPIB it was 1.44 fold enrichment (6-mer frequency, TF over GST control); with ELK3, 1.26 fold enrichment (6-mer frequency, TF over GST control); in the assay with FEV it was 1.24 fold enrichment (6-mer frequency, TF over GST control); with ETV5 it was 1.44 fold enrichment (6-mer frequency, TF over GST control); in the assay with SPIC, 1.51 fold enrichment (6-mer frequency, TF over GST control). The binding signal with ELF4 was 1.21 fold enrichment (6-mer frequency, TF over GST control); with ELK4, 1.11 fold enrichment (6-mer frequency, TF over GST control); with ETV2 it was 1.4 fold enrichment (6-mer frequency, TF over GST control); with ELF3, 1.52 fold enrichment (6-mer frequency, TF over GST control); with ETV1 it was 1.5 fold enrichment (6-mer frequency, TF over GST control).
